The whole screen tested about 48,000 compounds, of which about 1,200 (2.5%) were called active. Another 2% or so got no clear call; they are omitted. Shown is part of a subset that was picked to be rich in actives. Values without a mark were called inactive.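 How the source made its calls: active means activation of at least 60% and not above a set upper limit (about 1 call in 100 departs from these limits); inconclusive means activation of 40% to 60%, or above that upper limit; inactive means activation under 40%.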
Each compound was assayed against Probable G-protein coupled receptor 32 (Homo sapiens) (UniProt O75388) (assay: qHTS for Agonists of Human Resolvin D1 Receptor DRV1). Settings: CHO-K1 GPR32 beta-arrestin PathHunter luminescence, 90 min; at 76.9 µM; hits give high values; zero percent set by DMSO-only wells.
Probable G-protein coupled receptor 32 (Homo sapiens), sequence (O75388 whole entry, looked up): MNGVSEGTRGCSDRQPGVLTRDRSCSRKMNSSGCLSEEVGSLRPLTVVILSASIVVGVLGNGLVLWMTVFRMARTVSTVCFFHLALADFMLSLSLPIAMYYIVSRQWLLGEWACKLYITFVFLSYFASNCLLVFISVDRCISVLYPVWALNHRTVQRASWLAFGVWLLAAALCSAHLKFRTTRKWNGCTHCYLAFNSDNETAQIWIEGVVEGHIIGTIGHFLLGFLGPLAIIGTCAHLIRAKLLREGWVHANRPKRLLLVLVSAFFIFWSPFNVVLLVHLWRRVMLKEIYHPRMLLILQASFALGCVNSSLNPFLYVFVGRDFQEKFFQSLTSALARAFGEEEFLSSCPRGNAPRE
Summary of the method: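 Cells are plated overnight, treated with compounds in DMSO for 90 minutes at 37 °C, and developed with PathHunter detection reagent for 1 hour before luminescence is read; signal reflects beta-arrestin binding to GPR32 in engineered CHO-K1 cells.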
In the case of `CC(C)(C)c1ccc(S(=O)(=O)Nc2ccc(O)c(Sc3nc4ccccc4s3)c2)cc1`, the activation is reported as 2.42%.
`COC(=O)c1ccc2c(c1)N(CC(=O)Nc1ccc(C)c(C)c1)C(=O)c1ccccc1S2` gave an activation of -13.7%.
For `CCOc1ccc(CCNC(=O)CSc2cc(=O)n(C)c3ccc(Cl)cc23)cc1OCC`, the activation was -7.71%.
Work on `CC1CCCCN1Cc1c(O)ccc2c(=O)c(-c3cccc(Cl)c3)c(C(F)(F)F)oc12` (stereo not given) yielded an activation of -11.7%.
For `CC(C)c1ccc(NC(=O)c2ccc3c(O)c(S(=O)(=O)c4ccccc4)c(=O)[nH]c3c2)cc1`, the activation was -0.853%.
`O=C(Nc1nnc(S(=O)(=O)N2CCOCC2)s1)c1cccc(Br)c1` was tested, and the activation was 93.4% (active).
`COc1ccc(NC(=O)CCc2nnc3n(CC(C)C)c(=O)c4ccccc4n23)cc1OC` showed an activation of 10.7%.
`CCc1cccc(CC)c1NC(=O)Cn1c(=O)c(-c2cc(C)ccc2NC(C)=O)nc2ccccc21` gave an activation of -6.44%.
`O=C(c1ccc2c(c1)N(Cc1ccccc1)C(=O)c1ccccc1S2(=O)=O)N1CCC(Cc2ccccc2)CC1` showed an activation of -8.72%.
Compound `Cn1c(C(=O)Nc2cccc(C(F)(F)F)c2)cc2c(=O)n3ccccc3nc21` has an activation of 4.29%.
`CCn1cc(CCC(=O)NCc2ccc(F)cc2)c2ccccc21` was tested, and the activation was -18.2%.
With `CCN(CC)CCNC(=O)c1cc2c(=O)oc3ccc(C)cc3c2s1` the activation was 67.3% (active).
`COc1ccc(NC(=O)Cn2c(=O)n(Cc3ccc(C(=O)NCc4ccccc4Cl)cc3)c(=O)c3ccccc32)cc1` was tested, and the activation was -4.2%.
`CSc1ccc(CCNC(=O)c2ccc3c(c2)nc2n3CCOC2)cc1` gave an activation of -8.85%.
For `CCOc1cccc(C(=O)Nc2nnc(S(=O)(=O)N(C)c3ccc(C)cc3)s2)c1`, the activation was 63.1% (active).
Work on `Cc1ccc(NC(=O)CSc2nc3c([nH]c4ccccc43)c(=O)n2-c2ccccc2)cc1Cl` yielded an activation of -26.8%.
For `O=C(CSc1ncc(CO)n1Cc1ccc(Cl)cc1)NCc1ccc(F)cc1`, the activation was 39.5%.
For `COc1ccc(-n2ccnc(NCCc3ccc(Cl)cc3)c2=O)cc1OC`, the activation was 105% (active).
Compound `Cc1ccc(Oc2c(C(F)(F)F)oc3c(CN4CCCCC4)c(O)ccc3c2=O)cc1` has an activation of -34.2%.
Work on `Cc1ccccc1NC(=O)Cn1cc(C(=O)c2cccs2)c2ccccc21` yielded an activation of -6.21%.
Work on `O=C(CSc1oc(-c2ccccc2)nc1S(=O)(=O)c1ccc(Br)cc1)NC1CCCCC1` yielded an activation of -14.8%.
With `O=S(=O)(Nc1ccc2nc(-c3cccc(Cl)c3)oc2c1)c1ccccc1` the activation was 93.4% (active).
For `O=C(Nc1ccc(O)c(-c2nc3ccccc3o2)c1)c1ccc(-c2cccc(Cl)c2)o1`, the activation was 10.7%.
In the case of `CCOC(=O)C1CCCN(CC(=O)Nc2cc(C)c3c(=O)oc4ccccc4c3n2)C1` (stereo not given), the activation is reported as -11.1%.
Work on `O=C(CN1c2ccccc2S(=O)(=O)c2ccccc21)Nc1cccc(C(F)(F)F)c1` yielded an activation of 1.8%.

— PubChem BioAssay AID1346428 (National Center for Advancing Translational Sciences (NCATS), 2018)
Further: 0% is about no effect.
